# Only some compounds are listed: those with a hit (about 6.3% of all), similar ones and a draw of the others.
# Spn PMK inh: S. pneumoniae PMK inhibition; inhibition, % at 10 µM; purified PMK, PK/LDH-coupled NADH absorbance 340 nm; 0.49% of 65,000 active;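 active means top-ranked compounds by inhibition in the single 10 µM screen, taking a fixed number of the strongest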;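 further: 0% = full reaction with DMSO carrier and 100% = background rate without enzyme reaction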
# Autofluor 339: intrinsic fluorescence of library compounds, ex339/em460 – biochemical, MLSMR library, data from DPM-DC assay, artefact control, profiling panel; compound autofluorescence, ex339/em460 nm, NADH buffer; stronger effect = higher value; 1 = no-compound wells, NADH background; fluorescence fold increase at 10 µM; 5.5% of 65,000 active;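 active means at 10 µM, mean starting fluorescence two-fold or more over control wells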;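 further: signal is the first read of a kinetic run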
# NADH coupling: inhibition of NAD/NADH coupling enzymes, library profiling; coupled PK/LDH NADH assays, four targets; IC50, µM (titrated, usually from 10 µM), inactives show at the highest dose inhibition; 0.02% of 65,000 active;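 active means single-dose screening hits from any of four coupled enzyme assays that gave an IC50 when retested across doses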;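 further: the DPM-DC format reads NADH fluorescence rather than 340 nm absorbance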
# Abs 340nm: absorbance at 340 nm; 65,000 tested, under 10 active; fold change at 10 µM; compound absorbance at 340 nm, fold over control; AID 708;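 active means at 10 µM dose, initial 340 nm absorbance at least 2 fold that of control wells; inactive means change under 2 fold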;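 further: initial absorbance extrapolated from kinetic A340 decline of NADH oxidation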
# DPM-DC inhibit: inhibitors of Streptococcus pneumoniae diphosphomevalonate decarboxylase | purified DPM-DC, PK/LDH coupled NADH fluorescence | calls only at 10 µM | 0.49% of 65,000 active | AID 556;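 active means the 320 compounds with the highest percent inhibition in the single-dose primary screen, excluding strongly autofluorescent ones, cut at about 32% in these data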;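 further: kinetic rate of NADH fluorescence loss reporting ADP formed by the decarboxylase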
# Spn MK inh: blocks S. pneumoniae mevalonate kinase. purified MK, PK/LDH-coupled NADH absorbance 340 nm. inhibition, % at 10 µM. 0.48% of 65,000 active. AID 555;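 active means ranked among the strongest by inhibition in the single 10 µM screen, a fixed top-ranked set picked for dose follow-up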
# * = called active by the depositor; i = inactive; . = not tested or not shown; + = active, no number.
SMILES,Spn PMK inh,Autofluor 339,NADH coupling,Abs 340nm,DPM-DC inhibit,Spn MK inh
Nc1c(Br)cc(Br)c(N2CCCC2=O)c1Br,7,1.1,4%,1,i,5
COc1ccc(N2CCN(Cc3nc4c(c(=O)n(C)c(=O)n4C)n3Cc3ccccc3C)CC2)cc1,5,1,3%,0.98,i,4
COc1ccc(NC(=O)N(CCCN(C)C)Cc2cc3cc(OC)ccc3[nH]c2=O)cc1,16,1.8,8%,1.1,i,7
O=c1cc(O)c2c(=O)n3c4c(cccc4c2o1)CCC3,14,1.5,12%,1.1,i,8
CC(OC(=O)c1cccs1)C(=O)NCC1CCCO1 (stereo not given),25*,0.99,9%,0.99,i,0
c1ccc(-c2noc(-c3cccc4ccccc34)n2)nc1,6,3.3*,7%,1,.,8
COc1ccc(Cn2c(=O)[nH]c3cc(C(=O)NCCCN4CCCC4=O)ccc3c2=O)cc1,13,1.2,7%,1,i,8
Cc1cc(N2C(=O)C3C4c5ccccc5C(c5ccccc54)C3C2=O)no1 (stereo not given),1,1.1,2%,1,i,2
COc1ccccc1-n1c(SCC(=O)Nc2ccccc2C)nc(O)cc1=O,7,1.1,5%,1,i,9
O=C(CSc1nc2sc3c(c2c(=O)n1-c1ccccc1)CCCC3)NCc1ccco1,12,1.7,11%,1.1,i,10
Cc1cc(C)cc(Nc2ccc(C(=O)O)cc2N)c1,17,2.9*,13%,1,i,6
COc1ccc(-c2csc(NCc3ccco3)n2)cc1C,7,1.1,6%,1,i,12
CCOc1cc(N2CCOCC2)c(OCC)cc1NC(=O)Cc1ccc(OC)c(OC)c1,26*,1,10%,0.99,i,5
O=S1(=O)CCC(SCc2nc3sccn3c2Br)C1 (stereo not given),6,1.1,4%,1,i,5
O=C(CCn1c(=O)c2ccccc2n(Cc2cc(=O)n3ccccc3n2)c1=O)NCc1ccco1,14,2.2*,5%,1.1,i,0
Cc1ccc(CNc2nc3ccccc3n3nnnc23)cc1,9,2.4*,10%,1.1,i,0
Cc1cc(NC(=O)c2ccccc2NS(=O)(=O)c2c(C)c(C)cc(C)c2C)no1,2,2.3*,7%,1,.,11
CCOc1ccc(CN2CCNC(=O)C2CC(=O)OC)cc1 (stereo not given),7,1.1,6%,1,i,5
COc1ccccc1-c1nn2c(C(F)(F)F)nnc2s1,5,3*,8%,1.1,i,0
O=C(CSc1nnnn1Cc1ccccc1)NCCc1ccccc1,4,1,22%,1,+,10
Cc1ccc(S(=O)(=O)Nc2cc(C)nn2-c2ccccc2)cc1,5,1.1,4%,1,i,7
CCN(C(=O)c1cccc(F)c1)c1ccccc1C,4,1.1,3%,1,i,5
COc1ccccc1Oc1c(C)oc2c(CN3CCN(C)CC3)c(O)ccc2c1=O,7,3.8*,7%,1.1,.,6
Cc1ccc(NC2c3ncccc3C(=O)N2c2ccccc2C)cc1C (stereo not given),23,1.2,35%,1.1,i,83*
COCC(C)n1c(COc2ccccc2F)nnc1SCc1c(C)noc1C (stereo not given),29*,1,11%,1,i,3
Cc1cc(N2C(=O)CCC2=O)n(-c2ccccc2)n1,5,1.1,7%,1,i,8
COc1ccccc1-c1cc(C(=O)Nc2ccc(F)cc2F)no1,11,2.1*,8%,1,i,12
COC(=O)C1=CN(CC2CCCO2)C=C(C(=O)OC)C1c1cc(OC)c(OC)c(OC)c1 (stereo not given),18,2.1*,10%,1.1,.,1
Cc1c(C)c2cc(Cl)c(O)c(CN(C)C)c2oc1=O,0,2.3*,4%,1.1,.,8
